High-throughput results: PubChem BioAssay, NMMLSC
VLA-4 inh: inhibition in human VLA-4 binding assay, primary screen, VLA-4 allosteric modulator project, MLPCN library, flow cytometry, VLA-4 expressing cells | ligand binding flow cytometry | inhibition, % (about 7 µM as worked out from the volumes in the protocol) | AID 2557, 2010 | 0.2% of 330,000 active | Integrin alpha-4 (Homo sapiens), P13612; in the data active means inhibition above about 50%
MEP2 TOR yeast: modulators of MEP2-GFP levels in yeast, primary screen, S. cerevisiae, multiplex flow cytometry, MLPCN library; S. cerevisiae MEP2-GFP strain, 3 h; 100% = DMSO control level; GFP response vs DMSO, % at 10 µM; 0.51% of 330,000 active;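 active means GFP response versus DMSO above a set limit, roughly screen mean plus 3 SD, cut at about 180% in these data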;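 further: median GFP fluorescence of the barcode-gated MEP2-GFP cells per well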
AGP1-GFP MLPCN: modulators of AGP1-GFP expression in yeast TOR pathway, primary screen, cell-based, multiplex flow cytometry, S. cerevisiae, MLPCN library; 3 h; GFP as percent of DMSO wells; GFP response vs DMSO, % at 10 µM; 0.02% of 320,000 active;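 active means GFP response relative to DMSO above a set limit, near screen average plus 3 SD, cut at about 150% in these data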;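 further: median GFP channel fluorescence of the gated AGP1 strain per well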
LAP4-GFP MLPCN: modulators of LAP4-GFP expression in yeast, primary screen, S. cerevisiae, multiplex flow cytometry, MLPCN library. 3 h; median GFP as percent of DMSO wells. GFP response vs DMSO, % at 10 µM. 0.34% of 320,000 active. AID 2023, 2009;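 active means GFP response vs DMSO above a set limit, about the screen mean plus 3 SD, cut at about 150% in these data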
RPL19A-GFP yeast: RPL19A-GFP expression modulators in yeast, primary screen, cell-based, S. cerevisiae, multiplex flow cytometry, MLPCN. S. cerevisiae RPL19A-GFP strain, 3 h; active compounds read low. AID 2025, 2009. 0.3% of 330,000 active. percent response vs DMSO, % at 10 µM;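 active means percent response vs DMSO below 50%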;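 further: median channel GFP fluorescence of the barcoded RPL19A-GFP strain; lower means less RPL19A-GFP as with rapamycin TOR inhibition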
CIT2 TOR yeast: modulators of CIT2-GFP expression in yeast, primary screen, S. cerevisiae, GFP fusion, multiplex flow cytometry, MLPCN library; S. cerevisiae CIT2-GFP strain, 3 h; 100 means same as DMSO wells; GFP response vs DMSO, % at 10 µM; 0.065% of 320,000 active;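 active means GFP response relative to DMSO above a set limit, near the screen mean plus 3 SD, cut at about 150% in these data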;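 further: ratio of well median GFP fluorescence to mean of DMSO wells on the plate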
LAP4 cherry2: LAP4-GFP expression modulators in yeast, confirmation, cell-based, second cherry pick, flow cytometry | shares compounds with LAP4-GFP MLPCN | S. cerevisiae LAP4-GFP strain, 3 h | AID 2621, 2010 | 20% of 590 active | GFP response vs DMSO, % at 10 µM;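 active means GFP signal as percent of the solvent control above about 150%, meaning raised reporter expression, limit read from the data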
MEP2 cherry2: modulators of MEP2-GFP levels in yeast, confirmation, S. cerevisiae, flow cytometry GFP, second cherry picks. shares compounds with LAP4-GFP MLPCN. S. cerevisiae MEP2-GFP strain, 3 h. 10% of 590 active. GFP response vs DMSO, % at 10 µM. AID 2622, 2010;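 active means GFP signal above 150% of the solvent control wells, that is a rise of more than half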;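 further: median channel GFP fluorescence of all gated yeast cells per well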
RPL19A-GFP pick2: RPL19A-GFP modulators in TOR pathway yeast, confirmation, cell-based, S. cerevisiae, flow cytometry, second cherry pick | S. cerevisiae RPL19A-GFP strain, 3 h; active compounds read low; 100% means same as DMSO wells | GFP response vs DMSO, % at 10 µM | shares compounds with LAP4-GFP MLPCN | 3% of 590 active;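 active means under 65% GFP response relative to DMSO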;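 further: median GFP channel fluorescence per well over the all cells gate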
CIT2 GFP CP2: modulators of CIT2-GFP expression in yeast, confirmation, flow cytometry, second cherry pick, single plex; shares compounds with LAP4-GFP MLPCN; GFP response vs DMSO, % at 10 µM; S. cerevisiae CIT2-GFP strain, 3 h; DMSO control wells read 100%; 8% of 590 active;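 active means GFP response vs DMSO above about 150%, limit read from the data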;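 further: median green fluorescence per well over all gated yeast cells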
AGP1-GFP pick2: AGP1-GFP expression modulators, hit retest, confirmation, cell-based, flow cytometry, S. cerevisiae, cherry pick set 2; shares compounds with LAP4-GFP MLPCN; S. cerevisiae AGP1-GFP strain, 3 h; percent response vs DMSO, % at 10 µM; 590 tested, under 10 active;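 active means over 150 percent of DMSO response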;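 further: median GFP channel fluorescence over all cells without mother daughter split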
Yeast autofluor: compound autofluorescence in yeast s288c, dose response, artefact control for yeast TOR pathway GFP screen, s288c strain. shares compounds with LAP4-GFP MLPCN. S. cerevisiae s288c, 520 nm autofluorescence, flow cytometry, 3 h; active compounds read high; zero means same as solvent-only cells. fluorescence change (kMESF span) at 33 µM. 610 tested, under 10 active;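 active means fluorescence span over the dose series, or activity score, above about 33, limit read from the data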
s288c autofl DR: autofluorescence of compounds in yeast s288c, dose response, artefact control for yeast TOR pathway GFP screen, primary hits, KU SAR, s288c parental; fluorescence change (span) at 33 µM; 110 tested, under 10 active; AID 488829, 2010; shares compounds with LAP4-GFP MLPCN; S. cerevisiae s288c parental, compound autofluorescence, flow cytometry, 3 h;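 active means fluorescence change span, or the activity score built from it, above 25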
TORC1 bypass: wild-type yeast growth inhibition sparing TORC1 bypass cells, mechanism study for yeast TOR pathway GFP screen, BY4741 wild type, TORC1 bypass strain; shares compounds with LAP4-GFP MLPCN; 120 tested, under 10 active; S. cerevisiae BY4741 spot growth rating, 48-72 h; active compounds read low; growth rating (0-3) at 30 µM;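 active means growth rating at most 1 for wild type yeast while the TORC1 bypass strain still grows fully, rated 3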
Numbers stand for hits; – = inactive; · = no result given. An excerpt weighted towards active compounds, which were near 1.1% of everything screened.

SMILES | VLA-4 inh | MEP2 TOR yeast | AGP1-GFP MLPCN | LAP4-GFP MLPCN | RPL19A-GFP yeast | CIT2 TOR yeast | LAP4 cherry2 | MEP2 cherry2 | RPL19A-GFP pick2 | CIT2 GFP CP2 | AGP1-GFP pick2 | others
CS(=O)(=O)c1nc(-c2cccs2)cc(C(F)(F)F)n1 | – | – | – | 186 | – | – | · | · | · | · | · | Yeast autofluor=–
Cc1nn2c(-c3ccncc3)nnc2c2ccccc12 | – | – | – | – | – | – | – | – | 65 | – | – | Yeast autofluor=–;s288c autofl DR=–;TORC1 bypass=–
CC1=C(C)/C(=N\OS(=O)(=O)c2ccccc2)C=CC1=O | – | – | – | 255 | – | – | · | · | · | · | · | Yeast autofluor=–
CCCCNC(=O)c1c(O)c2cccc3c2n(c1=O)CCC3 | – | – | – | – | – | – | · | · | · | · | ·
O=[N+]([O-])c1ccc(O)c2ncccc12 | – | – | – | 313 | – | – | 275 | 159 | – | – | – | Yeast autofluor=–;s288c autofl DR=–;TORC1 bypass=–
Cc1ccc(C(=O)c2cc([N+](=O)[O-])ccc2N2CCCCC2)cc1C | – | – | – | – | – | – | · | · | · | · | ·
COc1ccc(CCN2C(=O)c3cccnc3C2=O)cc1OC | – | – | – | – | – | – | · | · | · | · | ·
O=C(Nc1nnc(-c2ccc3c(c2)CCCC3)o1)c1ccc(Cl)cc1Cl | – | – | – | – | – | – | 153 | 211 | – | 161 | – | Yeast autofluor=–
C#CCOCCOCCOCCNc1nc(N2CCN(C(=O)CCCCCCCCCCNC(=O)[C@@H](CCSC)n3cc(CCO)nn3)CC2)nc(N2CCN(C(=O)CCCCCCCCCCNC(=O)[C@H](CCCN=C(N)N)n3cc(C[C@@H](C)CC)nn3)CC2)n1 | – | – | – | 152.2 | – | – | – | – | – | – | –
C#CCOCCOCCOCCNc1nc(N2CCN(C(=O)[C@H]([C@@H](C)CC)n3cc([C@@H](N)Cc4ccc(O)cc4)nn3)CC2)nc(N2CCN(C(=O)[C@H](CCCCN)n3cc([C@@H](N)CC(C)C)nn3)CC2)n1 | – | 839.3 | 152.9 | 301.0 | – | – | – | – | – | – | –
COc1cccc2c(=O)c(C(=O)NCc3cccs3)c[nH]c12 | – | – | – | – | – | – | – | – | – | – | – | Yeast autofluor=–
O=C(COC(=O)/C=C/c1cccc(F)c1)NC1CCCC1 | – | – | – | – | – | – | · | · | · | · | ·
CCCCOc1ccc2c(c1)/C(=C(\C(Cl)=C(Cl)Cl)[N+](=O)[O-])N2 | – | – | – | – | – | – | · | · | · | · | ·
